Data: PubChem BioAssay (EPA / NIEHS)
“And” between values parts separate entries of the source, which are not always exact repeats. Identical values can stand only once. Inconclusive results are not listed. Where a structure was tested more than once in an assay, its records may differ in their call. The source made the active and inactive calls. Rule for the calls, unless noted: active = hit-call score of the fitted dose curve at least 0.9, where 1 is the maximum; inactive = score below 0.9.

Key:
[1] = ATG_M_19_CIS: Attagene CIS-FACTORIAL HepG2 Assay for M19 Transcription Factor (Internal Marker) (AID 2282939); conditions: HepG2 Attagene CIS-FACTORIAL M19 internal marker reporter; actives raise or lower the signal
In short: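 In this multiplexed cell assay, transiently transfected HepG2 reporter units report endogenous transcription-factor activity; after 24 hours of treatment, labelled reporter cDNA fragments are quantified by capillary electrophoresis and fitted bidirectionally against DMSO.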

[2] = ATG_TCF_b_cat_CIS: Attagene CIS-FACTORIAL HepG2 Assay for human T-Cell-Factor with beta-catenin (TCF/b-cat) (AID 2282965); conditions: HepG2 TCF/beta-catenin cis-reporter transcription, actives raise or lower the signal
In short: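 HepG2 cells transiently transfected with cis-promoter-driven multiplexed reporter units; reporter mRNA measured 24 h after dosing by RT-PCR, FAM labelling, HpaI digestion and capillary electrophoresis. Bidirectional fitting relative to DMSO baseline.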

[3] = ATG_VDRE_CIS: Attagene CIS-FACTORIAL HepG2 Assay for human Vitamin D Receptor Element (VDRE) (AID 2282968); conditions: HepG2 VDRE cis-reporter transcription, actives raise or lower the signal
In short: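 Transiently transfected HepG2 cells carrying cis-regulated reporter transcription units were exposed for 24 h. Reporter mRNA was measured by RT-PCR with fluorescent labelling and capillary electrophoresis, and fitted in both directions against DMSO.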

[4] = target: Cellular tumor antigen p53 (Homo sapiens) (UniProt P04637); assay: ATG_p53_CIS: Attagene CIS-FACTORIAL HepG2 Assay for human p53 Transcription Factor (AID 2282994); conditions: HepG2 p53 cis-element reporter, Attagene mRNA; actives raise or lower the signal
Sequence of Cellular tumor antigen p53 (Homo sapiens) (P04637 whole entry, looked up): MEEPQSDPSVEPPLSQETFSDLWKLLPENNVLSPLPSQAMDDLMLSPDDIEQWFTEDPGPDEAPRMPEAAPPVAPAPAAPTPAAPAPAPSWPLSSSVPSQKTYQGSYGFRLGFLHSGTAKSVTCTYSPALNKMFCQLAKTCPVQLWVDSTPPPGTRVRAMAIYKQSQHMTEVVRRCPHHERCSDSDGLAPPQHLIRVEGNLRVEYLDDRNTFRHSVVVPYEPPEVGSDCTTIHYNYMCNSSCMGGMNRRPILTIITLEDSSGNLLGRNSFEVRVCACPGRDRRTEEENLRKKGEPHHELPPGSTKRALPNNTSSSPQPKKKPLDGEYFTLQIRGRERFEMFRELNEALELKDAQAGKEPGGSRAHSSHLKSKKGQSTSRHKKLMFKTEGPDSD
In short: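 Using HepG2 hepatoma cells carrying cis-acting multiplexed reporters, mRNA induction is detected after a 24 h exposure. Gain- and loss-of-signal responses are fitted relative to DMSO-treated cells.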

[5] = target: Nuclear receptor subfamily 1 group I member 2 (Homo sapiens) (UniProt O75469); assay: ATG_PXR_TRANS: Attagene TRANS-FACTORIAL HepG2 Assay for human Pregnane X Receptor (PXR) (AID 2283008; active = hit-call score of the fitted dose curve at least 0.9, where 1 is the maximum)
Sequence of Nuclear receptor subfamily 1 group I member 2 (Homo sapiens) (O75469 whole entry, looked up, the tested form may be a part): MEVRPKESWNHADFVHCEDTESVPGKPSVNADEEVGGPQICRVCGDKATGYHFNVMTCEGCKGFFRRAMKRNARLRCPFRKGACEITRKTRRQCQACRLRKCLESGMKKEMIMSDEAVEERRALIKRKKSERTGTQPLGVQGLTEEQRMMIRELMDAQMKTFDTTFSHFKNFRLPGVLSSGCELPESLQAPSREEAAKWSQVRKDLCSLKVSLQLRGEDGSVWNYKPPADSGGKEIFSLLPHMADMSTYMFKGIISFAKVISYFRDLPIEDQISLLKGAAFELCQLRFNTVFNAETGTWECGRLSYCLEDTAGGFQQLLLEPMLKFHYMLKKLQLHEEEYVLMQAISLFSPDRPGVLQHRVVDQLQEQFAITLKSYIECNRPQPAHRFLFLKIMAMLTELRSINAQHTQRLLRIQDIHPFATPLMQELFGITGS
In short: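 Fluorescence intensity of FAM-labelled, HpaI-digested reporter amplicons, separated by capillary electrophoresis, quantifies induction. HepG2 cells with PXR-Gal4 trans-reporter system were exposed 24 h; DMSO defines baseline.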

[6] = target: human Retinoid X Receptor beta (RXRb), RXRB (gene 6257) (UniProt P28702); assay: ATG_RXRb_TRANS: Attagene TRANS-FACTORIAL HepG2 Assay for human Retinoid X Receptor beta (RXRb) (AID 2283013; active = hit-call score of the fitted dose curve at least 0.9, where 1 is the maximum)
Sequence of human Retinoid X Receptor beta (RXRb), RXRB (gene 6257) (P28702 whole entry, looked up, the tested form may be a part): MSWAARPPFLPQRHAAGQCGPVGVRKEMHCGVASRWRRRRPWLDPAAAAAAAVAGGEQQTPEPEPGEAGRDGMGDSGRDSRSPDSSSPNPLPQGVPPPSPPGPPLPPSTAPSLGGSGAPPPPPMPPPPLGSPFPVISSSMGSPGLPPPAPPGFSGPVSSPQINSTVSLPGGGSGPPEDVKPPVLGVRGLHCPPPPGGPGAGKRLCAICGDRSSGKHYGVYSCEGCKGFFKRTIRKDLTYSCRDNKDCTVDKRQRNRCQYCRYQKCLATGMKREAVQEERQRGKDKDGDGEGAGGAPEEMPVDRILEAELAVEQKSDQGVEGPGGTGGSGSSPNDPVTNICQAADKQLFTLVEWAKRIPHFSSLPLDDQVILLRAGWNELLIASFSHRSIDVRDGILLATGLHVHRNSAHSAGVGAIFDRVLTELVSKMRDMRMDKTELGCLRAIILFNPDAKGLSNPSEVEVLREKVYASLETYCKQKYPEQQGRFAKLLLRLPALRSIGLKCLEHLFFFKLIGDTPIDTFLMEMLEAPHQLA
In short: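 HepG2 cells were transiently transfected with multiplexed GAL4-UAS reporters and a chimeric RXRb-Gal4 construct, then exposed for 24 h. Reporter mRNA was quantified by RT-PCR, FAM labeling, HpaI digestion and capillary electrophoresis; gain of signal was scored against DMSO.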

[7] = ACEA_ER_AUC_viability: ACEA Biosciences xCELLigence Real-Time Cell Analysis on Estrogen Receptor Agonism for Viability (AID 2283782; active = hit-call score of the fitted dose curve at least 0.9, where 1 is the maximum;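 note: continuous compound exposure with impedance area under curve over 80 h; hit means loss of impedance signal meaning reduced cell growth or viability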)
In short: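 T47D cells preconditioned in phenol red-free RPMI with charcoal-stripped FBS, then dosed with 8-point 1:4 series from 100 uM (up to 0.5% DMSO). Impedance monitored up to ~80 h; area-under-curve loss versus DMSO taken as viability.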

[8] = target: mouse Estrogen Receptor alpha (Era), Esr1 (gene 13982) (UniProt P19785); assay: NVS_NR_mERa: NovaScreen (NVS) Nuclear Receptor Binding Assay for mouse Estrogen Receptor alpha (Era) (AID 2283378; active = hit-call score of the fitted dose curve at least 0.9, where 1 is the maximum;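 note: hit means loss of bound radioligand signal relative to DMSO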)
Sequence of mouse Estrogen Receptor alpha (Era), Esr1 (gene 13982) (P19785 whole entry, looked up): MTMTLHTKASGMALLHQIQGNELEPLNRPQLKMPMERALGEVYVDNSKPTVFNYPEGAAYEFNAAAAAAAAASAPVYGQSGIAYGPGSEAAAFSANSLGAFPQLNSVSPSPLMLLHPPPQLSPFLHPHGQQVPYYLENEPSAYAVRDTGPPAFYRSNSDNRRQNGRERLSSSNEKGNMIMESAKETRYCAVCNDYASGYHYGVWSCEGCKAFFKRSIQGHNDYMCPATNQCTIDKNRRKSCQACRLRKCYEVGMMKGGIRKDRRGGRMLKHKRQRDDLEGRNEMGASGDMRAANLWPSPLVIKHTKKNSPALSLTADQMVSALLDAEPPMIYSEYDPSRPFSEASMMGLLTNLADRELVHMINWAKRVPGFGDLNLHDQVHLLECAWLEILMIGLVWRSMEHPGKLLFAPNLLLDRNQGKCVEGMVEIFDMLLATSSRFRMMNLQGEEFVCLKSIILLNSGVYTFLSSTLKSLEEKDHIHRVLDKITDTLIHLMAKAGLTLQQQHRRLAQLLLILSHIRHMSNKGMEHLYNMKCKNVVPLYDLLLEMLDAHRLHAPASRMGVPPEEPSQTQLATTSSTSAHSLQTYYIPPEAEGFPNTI
In short: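 Cell-free radioligand binding with extracted mouse Era protein; competitive displacement of radiolabelled ligand, read by filter-based scintillation counting 18 hours after dosing. Loss of signal versus DMSO baseline taken as binding; single screening concentration 25 uM, actives followed in concentration series.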

[9] = BSK_3C_Proliferation: Cell Proliferation Assessment in the BioMAP Diversity Plus: 3C Assay (AID 2283006); conditions: primary human endothelial cells (HUVEC);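 for AC50: potency may reflect either rise or fall in cell number versus DMSO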
In short: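 Subconfluent HUVEC (3C system) cultured with chemical; relative cell number read at 48 h by sulforhodamine B total-protein staining (0.1% SRB after 10% TCA fixation, 560 nm). Bidirectional fit relative to DMSO.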

[10] = read-out: Interferon-inducible T-cell alpha chemoattractant (ITAC), CXCL11 (gene 6373); assay: BSK_hDFCGF_ITAC: BioMAP Diversity Plus: hDFCGF Assay for Interferon-inducible T-cell alpha chemoattractant (ITAC) Biomarker Activity (AID 2284251); conditions: primary human foreskin fibroblasts
In short: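 Primary human foreskin fibroblasts (hDFCGF system) treated for 24 h; I-TAC quantified by ELISA. Gain-direction fitting versus DMSO; parallel SRB staining of total protein flagged overt cytotoxicity.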

[11] = read-out: Epidermal growth factor receptor (EGFR), EGFR (gene 1956); assay: BSK_BE3C_EGFR: BioMAP Diversity Plus: BE3C Assay for Epidermal growth factor receptor (EGFR) Biomarker Activity (AID 2284281); conditions: primary human bronchial epithelial cells
In short: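 Human primary bronchial epithelial cells (BE3C system) dosed with chemicals; EGFR measured by ELISA at 24 h, fitted in the positive direction relative to DMSO. Cytotoxicity tracked in parallel cultures by SRB total-protein staining.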

[12] = read-out: Matrix Metallopeptidase 9 (MMP9), MMP9 (gene 4318); assay: BSK_BE3C_MMP9: BioMAP Diversity Plus: BE3C Assay for Matrix Metallopeptidase 9 (MMP9) Biomarker Activity (AID 2284283); conditions: primary human bronchial epithelial cells
In short: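 Human primary bronchial epithelial cells in the BE3C system were dosed with compound for 24 h. MMP-9 was measured by ELISA, and the positive-direction response was fitted relative to DMSO as baseline. Parallel SRB staining gauged cytotoxicity.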

[13] = read-out: TIMP metallopeptidase inhibitor 2 (TIMP2), TIMP2 (gene 7077); assay: BSK_hDFCGF_TIMP2: BioMAP Diversity Plus: hDFCGF Assay for TIMP metallopeptidase inhibitor 2 (TIMP2) Biomarker Activity (AID 2284289); conditions: primary human foreskin fibroblasts
In short: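 Primary human foreskin fibroblasts in the hDFCGF system, dosed for 24 h; TIMP-2 level measured by ELISA, fitted in the positive direction against DMSO; cytotoxicity checked in parallel by sulforhodamine B total protein staining.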

[14] = read-out: Thrombomodulin, THBD (gene 7056); assay: BSK_LPS_Thrombomodulin: BioMAP Diversity Plus: LPS Assay for Thrombomodulin Biomarker Activity (AID 2284296); conditions: primary human HUVEC with PBMC
In short: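 Human umbilical vein endothelial cells co-cultured with PBMC and stimulated with LPS; cell-surface thrombomodulin measured by ELISA 24 hours after compound. Gain or loss versus DMSO; cytotoxicity checked by SRB staining in parallel cultures.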

CD69, CD69 (gene 969) = assay: BSK_LPS_CD69: BioMAP Diversity Plus: LPS Assay for CD69 Biomarker Activity (AID 2284303); conditions: primary human HUVEC with PBMC
In short: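 Human umbilical vein endothelial cells co-cultured with PBMC under LPS stimulation, chemical exposure 24 h; cell-surface CD69 measured by ELISA and fitted in the positive direction versus DMSO.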

[15] = target: Transcription factor E2F1 (Homo sapiens) (UniProt Q01094); assay: ATG_E2F_CIS: Attagene CIS-FACTORIAL HepG2 Assay for human E2F Transcription Factor 1 (AID 2282935); conditions: HepG2 Attagene cis-reporter, E2F reporter RNA transcripts; actives raise or lower the signal
Sequence of Transcription factor E2F1 (Homo sapiens) (Q01094 whole entry, looked up): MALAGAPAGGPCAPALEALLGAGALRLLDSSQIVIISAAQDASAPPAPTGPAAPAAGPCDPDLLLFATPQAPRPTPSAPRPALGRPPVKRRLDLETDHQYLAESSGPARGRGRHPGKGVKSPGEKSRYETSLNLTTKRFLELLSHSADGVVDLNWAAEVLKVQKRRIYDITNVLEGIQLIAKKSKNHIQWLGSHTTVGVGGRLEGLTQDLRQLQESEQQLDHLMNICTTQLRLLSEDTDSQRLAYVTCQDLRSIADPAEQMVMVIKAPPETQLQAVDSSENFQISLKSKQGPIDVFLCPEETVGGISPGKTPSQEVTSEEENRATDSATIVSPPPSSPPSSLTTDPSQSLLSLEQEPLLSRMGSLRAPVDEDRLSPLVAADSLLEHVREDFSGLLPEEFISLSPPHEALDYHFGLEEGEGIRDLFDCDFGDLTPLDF
In short: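 Endogenous E2F1 activity read through cis-promoter reporter units transfected into HepG2. After 24 h compound treatment, reporter mRNA measured by RT-PCR, HpaI digestion and capillary electrophoresis. Bidirectional fit versus DMSO.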

[16] = ATG_Sox_CIS: Attagene CIS-FACTORIAL HepG2 Assay for human SRY-box transcription factor (SOX) (AID 2282960); conditions: HepG2 Attagene cis-factorial SOX reporter, mRNA; actives raise or lower the signal
In short: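 HepG2, cis reporter units, 24 h exposure. Reporter mRNA: RT-PCR → FAM labelling → HpaI → CE fluorescence. Bidirectional fit vs DMSO.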

[17] = ATG_TA_CIS: Attagene CIS-FACTORIAL HepG2 Assay for human TA Basal Promoter (AID 2282964); conditions: HepG2 Attagene CIS-factorial TA basal promoter reporter; actives raise or lower the signal
In short: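 Transient MRTU transfection of HepG2 preceded 24 h compound exposure. Reporter mRNA levels were then read by RT-PCR with capillary electrophoresis, and this background-control endpoint was fitted bidirectionally to DMSO.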

[18] = target: X-box-binding protein 1 (Homo sapiens) (UniProt P17861); assay: ATG_Xbp1_CIS: Attagene CIS-FACTORIAL HepG2 Assay for human X-box Binding Protein 1 (XBP1) (AID 2282972); conditions: HepG2 XBP1 cis-element reporter, Attagene multiplex; actives raise or lower the signal
Sequence of X-box-binding protein 1 (Homo sapiens) (P17861 whole entry, looked up): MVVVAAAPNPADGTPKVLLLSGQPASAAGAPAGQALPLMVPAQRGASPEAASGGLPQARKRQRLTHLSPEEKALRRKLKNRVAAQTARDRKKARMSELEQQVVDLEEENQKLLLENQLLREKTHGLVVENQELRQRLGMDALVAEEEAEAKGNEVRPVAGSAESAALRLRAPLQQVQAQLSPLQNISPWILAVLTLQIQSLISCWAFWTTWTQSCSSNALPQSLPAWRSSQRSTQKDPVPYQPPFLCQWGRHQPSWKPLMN
In short: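 After a 24-hour chemical exposure of HepG2 cells carrying cis-regulated reporters, reporter mRNA levels are assessed. Quantification uses RT-PCR, 6-FAM labelling and capillary electrophoresis. Gain- or loss-of-signal is fitted against DMSO.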

[19] = target: Transcriptional activator Myb (Homo sapiens) (UniProt P10242); assay: ATG_Myb_CIS: Attagene CIS-FACTORIAL HepG2 Assay for human Myeloblastosis (Myb) Proto-Oncogene Transcription Factor (AID 2282986); conditions: HepG2 Attagene CIS-FACTORIAL Myb reporter transcription; actives raise or lower the signal
Sequence of Transcriptional activator Myb (Homo sapiens) (P10242 whole entry, looked up): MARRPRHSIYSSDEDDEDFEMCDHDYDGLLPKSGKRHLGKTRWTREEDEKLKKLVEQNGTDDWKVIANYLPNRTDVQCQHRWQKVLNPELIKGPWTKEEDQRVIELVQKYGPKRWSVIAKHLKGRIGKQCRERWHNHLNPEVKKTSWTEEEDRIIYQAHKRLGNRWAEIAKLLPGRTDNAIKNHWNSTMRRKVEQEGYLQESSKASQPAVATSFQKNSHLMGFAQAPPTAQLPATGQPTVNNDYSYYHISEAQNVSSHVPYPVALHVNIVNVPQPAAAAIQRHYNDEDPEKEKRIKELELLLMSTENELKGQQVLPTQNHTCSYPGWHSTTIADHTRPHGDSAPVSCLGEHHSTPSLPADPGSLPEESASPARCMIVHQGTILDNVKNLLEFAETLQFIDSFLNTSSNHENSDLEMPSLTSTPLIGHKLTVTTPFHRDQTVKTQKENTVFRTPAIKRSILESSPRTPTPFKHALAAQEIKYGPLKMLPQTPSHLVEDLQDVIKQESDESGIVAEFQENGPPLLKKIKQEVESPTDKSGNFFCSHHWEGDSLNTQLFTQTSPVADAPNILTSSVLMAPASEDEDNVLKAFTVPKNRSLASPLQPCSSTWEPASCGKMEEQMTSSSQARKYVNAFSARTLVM
In short: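 After 24 h of compound dosing, total RNA from transfected HepG2 cells is reverse-transcribed and the reporter sequences amplified, labeled and separated by capillary electrophoresis. Values come from bidirectional fitting against DMSO.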

Measured: AC50

COc1ccccc1OCC(O)CO (centres undefined)
inactive: [1] | [2] | [3] | [4] | [5] | [6] | [7]

CC(C)(C)C(=O)C(=O)O
inactive: [8] | [7]

COc1ccc(C(=O)c2ccccc2O)c(O)c1
inactive: [10] | [11] | [13] | [14] | CD69, CD69 (gene 969)
active: [9] 23.6 µM | [10] 28.3 µM | [12] 10.2 µM and 17.3 µM

C1CN(CCOCCN2CCOCC2)CCO1
inactive: [9] | [10] | [11] | [12] | [13] | [14] | CD69, CD69 (gene 969)

CC(=O)CC(=O)OC(C)(C)C
inactive: [8]

Oc1ccc(Oc2ccccc2)cc1
active: [3] 38.4 µM | [6] 59.2 µM | [8] 8.86 µM
inactive: [15] | [16] | [17] | [2] | [18] | [19] | [4] | [5]

CCC[Si](OC(C)=O)(OC(C)=O)OC(C)=O
active: CD69, CD69 (gene 969) 0.327 µM
inactive: [9] | [10] | [11] | [12] | [13] | [14] | CD69, CD69 (gene 969)

CC(C)C1OCCN1CCOC(=O)NCCCCCCNC(=O)OCCN1CCOC1C(C)C (centres undefined)
inactive: [9] | [10] | [11] | [12] | [13] | [14] | CD69, CD69 (gene 969)

COc1ccccc1Oc1c(NS(=O)(=O)c2ccc(C(C)(C)C)cc2)nc(-c2ncccn2)nc1OCCO
inactive: [10] | [11] | [12] | [13] | [14] | CD69, CD69 (gene 969)
active: [9] 28.2 µM and 13.9 µM

CCO[Si](OCC)(OCC)c1ccccc1
inactive: [15] | [1] | [16] | [17] | [2] | [3] | [18] | [4] | [5] | [6] | [7]

CCCCCCCCCCCCSC#N
active: [8] 6.16 µM

CC(C)(C)NC(=O)[C@@H]1CN(Cc2cccnc2)CCN1C[C@@H](O)C[C@@H](Cc1ccccc1)C(=O)N[C@H]1c2ccccc2C[C@H]1O
inactive: [15] | [1] | [16] | [17] | [3] | [18] | [19] | [4] | [6]

O=C(O)Cc1c[nH]c2ccccc12
active: [6] 73.7 µM
inactive: [15] | [16] | [17] | [2] | [3] | [19] | [4] | [5] | [7]

CC[N+](CC)(CC(=O)Nc1c(C)cccc1C)Cc1ccccc1 (tested in a mixture with another compound)
not listed: [3] | [4] | [6] | [7] | [8] | [17] | [19]
inactive: all other assays above

C=C(C)C(=O)OCC1CCCO1 (centres undefined)
inactive: [16] | [3] | [18] | [19] | [4] | [5] | [6] | [7]

CCCCCCCCOCCCN
inactive: [8]

CC(C)CC(=O)C1C(=O)c2ccccc2C1=O
inactive: [8]

COc1ccc(COC=O)cc1
inactive: [8] | [7]

Cc1oc(C)c(C(=O)Nc2ccccc2)c1C
inactive: [8]

COC(=O)CCCC(=O)O
inactive: [8]

Cc1cccc(NC(=S)N(C)C)c1
inactive: [8]

CNC(=O)Nc1ccc(Cl)c(Cl)c1
inactive: [8]

CC(COc1ccccc1)N(CCCl)Cc1ccccc1 (centres undefined)
active: [7] 88.7 µM
